Assay outcomes as filed in PubChem.
A selection follows.
aSyn UTR act – Activators via SNCA 5'UTR binding, MLPCN; alpha-synuclein 5'UTR reporter, activators screen; activity score, % (tested at 7.5 µM), hits read low; actives 7.1% (n = 300,000); in the data active = activity score below about -60%
The depositor's hits bear a star.

SMILES	aSyn UTR act
O=C(O)c1ccccc1OCc1nc2ccccc2s1	-145.7*
Cc1ccc(C(=O)Nc2nc(-c3cccnc3)cs2)o1	-100.5*
O=C(COc1ccc2c(c1)OCO2)Nc1ccccc1C(F)(F)F	-114.2*
COc1cccc(NC(=O)c2ccc3c(c2)N(C)CCS3)c1	-116.9*
O=C(CN1CCCCC1)Nc1nc(-c2ccccc2)cs1	-76.7*
Cc1cc(N(C)/N=C/c2ccccc2)nc(-c2ccccc2O)n1	-118.8*
Cc1cccc(-n2c(C)cc(C=C3C(=O)c4ccccc4C3=O)c2C)c1	-90.6*
CCOc1ccc(CC(=O)Nc2ccc(NC(=O)c3ccco3)cc2)cc1OCC	65.9
O=C(Nc1nc(-c2ccccc2)cs1)C1CCCO1 (stereo not drawn)	-65.7*
Cc1c(/C=C/C(=O)c2cccs2)cnn1C	-125.0*
COc1ccc(/C=C2\SC(=O)N(CCNC(=O)C3CCN(S(=O)(=O)c4cccs4)CC3)C2=O)cc1	-112.8*
CCc1ccc(NC(=O)Nc2ccc3c(c2)CCC3)cc1	-125.5*
[N-]=[N+]=CC(=O)C(O)(c1ccccc1)C(Cl)c1ccccc1 (stereo not drawn)	47.0
CC(C)Cc1cc(C(=O)Nc2ccc(Br)cc2)no1	-137.1*
Cc1cc2ncn(/N=C/c3ccc([N+](=O)[O-])o3)c2cc1C	-121.7*
c1ccc(-c2ccc(-n3ccnc3)cc2)cc1	-80.8*
COc1ccc(N=C/C=C2\C=C(c3ccccc3)OC(C)(C)O2)cc1	-134.9*
Cc1ccc(-c2ccc(SCC(=O)NCC3CCCO3)nn2)cc1 (stereo not drawn)	-84.8*
Cc1cccc(C(=O)NNC(=O)c2ccccc2O)c1	-75.8*
COc1ccccc1OCC(=O)N/N=C1\CCc2ccccc21	-143.3*
CCCCCc1ccc(-c2cn(Cc3ccc(C(=O)c4ccccc4)cc3)nn2)cc1	-138.1*
Cn1c(SCc2ccc(C(=O)Nc3nccs3)cc2)nnc1-c1ccccc1	-102.7*
Cn1c(/C(C#N)=C(\O)c2ccc(Br)s2)nc2ccccc21	-71.9*
CCOC(=O)c1cnc2c(-c3cccc(Br)c3)cnn2c1C	-126.9*
O=c1c2c3c(sc2nc2n1CCCCC2)CCCC3	-123.9*
SMILES	aSyn UTR act
CCOC(=O)CC(NC(=O)c1cc2cccc(OC)c2oc1=O)c1ccc(OC)cc1 (stereo not drawn)	-69.7*
COCCNC(=O)c1c[nH]c2ccc(S(=O)(=O)N3CCc4ccccc43)cc2c1=O	61.2
Clc1ccc(Nc2nc3cccnc3s2)cc1	-143.8*
CCOc1ccc(OCCn2nnc3ccccc3c2=O)cc1	-120.8*
Oc1ccc(-c2cnc3ccccc3n2)cc1	-72.3*
Cc1cc(=O)oc2cc(NC(=O)c3cc4ccccc4o3)ccc12	-93.7*
COc1ccc(/C=C/C(=O)c2ccc(O)cc2)cc1	-196.3*
Cc1cc2ccccc2n1CCNC(=O)c1ccccc1	-114.0*
O=C(Nc1ccn(-c2ccccc2)n1)c1ccccc1Br	-161.5*
CC(=O)Nc1ccc(N/C=C/C(=O)c2ccc(C)cc2)cc1	-74.0*
CCCc1ccc(OCc2ccc(C(=O)O)o2)c(OC)c1	-94.1*
COCCN=C1Sc2nc3ccc(C)cc3cc2CN1Cc1ccco1	-68.0*
COc1cccc2cc(-c3cn4ccc(C)cc4n3)c(=O)oc12	-87.8*
Cc1cccc(C(=O)Nc2ccc(C(=O)c3ccccc3)cc2)c1	-106.1*
C=C(C)CNC(=O)CCc1nnc(C2(c3ccc(Cl)cc3)CCC2)o1	-98.2*
c1ccc(COc2ccc(-c3csnn3)cc2)cc1	-185.2*
CCOC(=O)c1cc(-c2ccccc2)nn1Cc1cc(CC)no1	-100.2*
COc1ccc(-c2nsc3c(N4CCCC4)ncnc23)cc1	70.2
C/C(=N\NC(=O)c1sccc1-n1cccc1)c1cccs1	-80.3*
CC1CCCCN1C(=O)CSc1nnc(-c2ccccc2O)o1 (stereo not drawn)	-83.9*
O=C(N/N=C/c1cc2c(cc1Cl)OCO2)c1ccccn1	-91.5*
O=S(=O)(c1ccccc1)n1nc(-c2ccccc2)nc1NCc1ccco1	-64.7*
COc1cc(/C=N/NC(=O)CN2CCCCC2)ccc1OCc1ccccc1	-136.6*
c1ccc(-c2csc(Nc3cccnc3)n2)cc1	-164.5*
CCCOC1CCCN(C(=O)c2cc(COc3c(F)cccc3F)on2)C1 (stereo not drawn)	-135.6*
SMILES	aSyn UTR act
C/C(=N\NC(=O)c1c(Cl)cnn1C)c1cccc(NC(=O)c2ccc(C)cc2)c1	-72.4*
Cc1csc(NC(=O)Cc2c[nH]c3ccccc23)n1	-94.6*
CCCCSc1nnc(-c2ccc(C)cc2)n1C	-109.3*
O=C(c1ccco1)N1CCN(c2ncnc3c(-c4ccccc4)nsc23)CC1	-105.8*
CCOC(=O)Cc1csc(NC(=O)/C=C/c2ccccc2Cl)n1	-135.8*
O=C(Nc1ccc2c(c1)OCO2)Nc1ccc(Cl)cc1Cl	-111.6*
Cc1cc(C)cc(NC(=O)CSc2nnc(-c3ccccc3Br)o2)c1	-67.2*
C/C(=N\NC(=O)C(N)=O)c1ccc(NC(=O)c2cccs2)cc1	-140.2*
CC1CCC(NC(=O)Cn2ncc3ccccc32)CC1 (stereo not drawn)	-113.3*
COc1ccc(-c2nc(=S)c3c([nH]2)Oc2ccc(C)cc2C3)cc1O	-75.6*
Cc1no[n+]([O-])c1COc1ccccc1/C=N/n1nnnc1N	-99.3*
COc1ccc(/C=C2\SC(=O)N(CCNC(=O)CCS(=O)(=O)c3ccc(C)cc3)C2=O)cc1	-64.1*
O=C(c1ccc(COc2ccc(Cl)cc2Cl)o1)N1CCCC1	-62.6*
C=CCN=C1NN=C(c2cc(C)n(CCOC)c2C)CS1	85.8
CCOC(=O)N1CCN(C(=O)CSc2nnc(-c3ccc(C(C)(C)C)cc3)o2)CC1	-72.8*
COC(=O)C1CCCCN1C(=O)c1ccc2oc(Cc3ccccc3)nc2c1 (stereo not drawn)	-87.9*
Cc1ccc2nc(SCc3nc4ccccc4c(=O)[nH]3)[nH]c2c1	-139.5*
c1ccc(SCc2nc(-c3cccnc3)no2)cc1	-103.3*
O=C(Nc1ccc(Cl)cc1)c1ccc2nsnc2c1	-202.3*
CCCn1nnc(NC(=O)c2ccc(OC)cc2)n1	-121.4*
Cc1cccc(-c2nc3ccccc3c(=O)[nH]2)c1	-110.7*
Cc1ccc2nc(/C(C#N)=C\c3ccc(N4CCOCC4)o3)[nH]c2c1	-231.3*
COc1ccc(-c2nsc3c(N4CCN(C(=O)c5ccco5)CC4)ncnc23)cc1	-64.2*
O=C(Nc1ccccc1)ON=C1c2ccccc2-c2ccccc21	-106.1*
CCOc1cc(/C=C/C(=O)Nc2ccc(C(=O)NCCN(CC)CC)cc2)ccc1OCC(C)C	47.3
SMILES	aSyn UTR act
CC(=O)c1ccc(NC(=O)CSc2nc(N3CCOCC3)nc(N3CCOCC3)n2)cc1	-72.7*
NNC(=O)c1sc(-c2ccc(Cl)cc2)cc1N	-82.0*
Cc1cc(-c2nnc(SCC(=O)Nc3ccccc3C(F)(F)F)o2)c(C)n1-c1ccccc1	-68.7*
COc1ccc(C2C=C(c3ccccc3)Nc3nnnn32)cc1 (stereo not drawn)	-167.9*
Oc1ccc(NCc2ccc(OCc3ccccc3)cc2)cc1	-100.2*
Cc1ccc(N2C(=O)c3ccc(N)cc3C2=O)cc1	-181.8*
Oc1ccc(/C=N/Nc2nccnc2Cl)cc1	-123.9*
Nc1c(C(=O)NCc2ccco2)sc2nc3c(cc12)C(=O)CCC3	-94.4*
Cc1c(OCC(=O)NCc2cccnc2)ccc2c3c(c(=O)oc12)CCC3	-71.4*
[O-]/C(=C(\C(=S)Nc1ccc(Cl)cc1)[n+]1ccccc1)c1ccc(OC(F)F)cc1	-78.8*
O=C(/C=C\c1ccc(-c2ccccc2)o1)c1ccccc1	-61.7*
O=C(Nc1ccc2c(c1)OCO2)Nc1ccc(F)cc1F	-137.8*
Cc1ccc(NC(=O)c2c(O)c3ccccc3n(C)c2=O)nc1	-97.8*
COc1cccc(OCc2cc(C(=O)NCc3ccccn3)no2)c1	-128.2*
CC1=C(CC(=O)c2ccc(Cl)cc2)C(=O)c2ccccc2C1=O	-70.0*
Cc1cccc(C=Nc2ccc3c(c2)oc2ccccc23)c1O	-166.0*
CCCOc1cccc(-c2cc(C(=O)NNC(=S)NCC)c3ccccc3n2)c1	-114.2*
